{"source": "PubChem BioAssay (Tox21)", "key": {"[1]": {"target": "Cytochrome P450 1A2 (Homo sapiens) (UniProt P05177)", "sequence (P05177 whole entry, looked up)": "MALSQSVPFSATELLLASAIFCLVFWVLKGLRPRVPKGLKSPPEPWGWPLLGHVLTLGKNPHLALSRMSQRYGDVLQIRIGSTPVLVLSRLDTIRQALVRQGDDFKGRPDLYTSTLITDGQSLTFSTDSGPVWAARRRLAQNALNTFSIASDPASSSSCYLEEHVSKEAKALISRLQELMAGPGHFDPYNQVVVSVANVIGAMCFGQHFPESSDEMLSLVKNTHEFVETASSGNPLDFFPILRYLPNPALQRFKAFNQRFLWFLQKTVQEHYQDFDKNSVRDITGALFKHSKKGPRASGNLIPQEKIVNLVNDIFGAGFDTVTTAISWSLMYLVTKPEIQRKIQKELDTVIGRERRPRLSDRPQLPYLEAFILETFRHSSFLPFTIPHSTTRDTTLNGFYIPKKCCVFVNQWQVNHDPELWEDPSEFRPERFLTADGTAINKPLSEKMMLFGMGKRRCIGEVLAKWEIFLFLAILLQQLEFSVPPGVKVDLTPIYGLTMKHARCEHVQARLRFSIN", "test": "Cytochrome P450 Family 1 Subfamily A Member 2 (CYP1A2) small molecule antagonists: luciferase reporter qHTS assay (AID 1671199)", "method_in_brief": "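P450-Glo CYP1A2 enzyme–proluciferin substrate mix with compound 10 min at room temperature, then NADPH regeneration 1 h at room temperature. Luciferin detection reagent added, luminescence read after 20 min; furafylline positive control.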"}, "[2]": {"target": "Voltage-gated inwardly rectifying potassium channel KCNH2 (Homo sapiens) (UniProt Q12809)", "sequence (Q12809 whole entry, looked up)": "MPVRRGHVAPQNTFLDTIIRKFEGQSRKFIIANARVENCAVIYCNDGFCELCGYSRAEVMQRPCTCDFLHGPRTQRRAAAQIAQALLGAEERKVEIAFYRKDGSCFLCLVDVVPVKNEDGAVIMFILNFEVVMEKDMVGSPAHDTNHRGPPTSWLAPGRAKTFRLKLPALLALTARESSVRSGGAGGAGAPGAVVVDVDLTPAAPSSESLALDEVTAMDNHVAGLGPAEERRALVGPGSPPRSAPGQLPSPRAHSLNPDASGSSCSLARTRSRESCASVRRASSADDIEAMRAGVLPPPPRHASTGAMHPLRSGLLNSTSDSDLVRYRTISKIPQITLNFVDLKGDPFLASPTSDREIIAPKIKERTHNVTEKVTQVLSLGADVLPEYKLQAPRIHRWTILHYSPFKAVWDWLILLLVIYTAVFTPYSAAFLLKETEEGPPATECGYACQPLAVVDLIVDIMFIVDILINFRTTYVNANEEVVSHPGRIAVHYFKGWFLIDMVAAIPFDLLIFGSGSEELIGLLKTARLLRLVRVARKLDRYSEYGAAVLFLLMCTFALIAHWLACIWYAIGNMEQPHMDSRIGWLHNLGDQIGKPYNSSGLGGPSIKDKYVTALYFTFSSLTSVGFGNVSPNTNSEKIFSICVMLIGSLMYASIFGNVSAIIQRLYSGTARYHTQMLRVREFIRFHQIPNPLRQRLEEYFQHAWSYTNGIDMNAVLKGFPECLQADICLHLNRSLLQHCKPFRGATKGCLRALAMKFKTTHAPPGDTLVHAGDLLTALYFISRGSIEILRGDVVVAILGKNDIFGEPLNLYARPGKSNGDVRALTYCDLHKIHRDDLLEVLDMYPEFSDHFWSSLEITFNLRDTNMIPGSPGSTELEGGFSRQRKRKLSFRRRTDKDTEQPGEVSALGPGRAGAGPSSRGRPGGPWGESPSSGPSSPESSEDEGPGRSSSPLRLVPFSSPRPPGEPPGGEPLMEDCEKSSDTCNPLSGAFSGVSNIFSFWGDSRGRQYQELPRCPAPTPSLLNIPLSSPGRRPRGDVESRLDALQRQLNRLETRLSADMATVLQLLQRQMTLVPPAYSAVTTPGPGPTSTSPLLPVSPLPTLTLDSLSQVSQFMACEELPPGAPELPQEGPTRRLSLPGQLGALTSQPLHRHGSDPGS", "test": "Human Ether-a-go-go-Related Gene (hERG) channel small molecule antagonists: fluorescence cell-based qHTS assay (AID 1671200)", "method_in_brief": "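Kinetic two-minute fluorescence traces, sampled at 1 s, were collected following thallium stimulus of U2OS cells (1000 per well) that had been cultured overnight at 37 C and loaded with FluxOR II.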"}, "[3]": {"target": "Cytochrome P450 3A4 (Homo sapiens) (UniProt P08684)", "sequence (P08684 whole entry, looked up)": "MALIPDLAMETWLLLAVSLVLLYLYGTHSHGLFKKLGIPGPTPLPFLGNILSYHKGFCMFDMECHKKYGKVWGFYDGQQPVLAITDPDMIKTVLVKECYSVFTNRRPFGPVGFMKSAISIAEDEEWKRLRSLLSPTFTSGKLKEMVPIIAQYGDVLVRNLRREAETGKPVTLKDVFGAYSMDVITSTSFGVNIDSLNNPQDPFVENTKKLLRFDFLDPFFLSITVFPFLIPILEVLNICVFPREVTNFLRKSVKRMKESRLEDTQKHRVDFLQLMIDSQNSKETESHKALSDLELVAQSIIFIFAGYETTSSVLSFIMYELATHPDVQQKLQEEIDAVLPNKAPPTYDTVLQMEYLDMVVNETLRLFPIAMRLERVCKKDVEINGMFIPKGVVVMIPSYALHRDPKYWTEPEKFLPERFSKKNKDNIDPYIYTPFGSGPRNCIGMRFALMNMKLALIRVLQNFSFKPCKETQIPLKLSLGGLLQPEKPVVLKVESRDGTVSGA", "test": "Cytochrome P450 Family 3 Subfamily A Member 4 (CYP3A4) small molecule antagonists: luciferase reporter qHTS assay (AID 1671201)", "method_in_brief": "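Proluciferin-to-luciferin conversion by CYP3A4, NADPH-regenerated, 1 h RT; luminescence read as RLU. Ketoconazole as control.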"}}, "note": "Values joined by “and” are separate entries in the source; they are usually repeats but may differ in a detail not shown here. Equal entries are not always repeated. Inconclusive results are not listed. A call without a number means that no potency is given here. Unmarked numbers belong to inactive results. Active and inactive are the calls of the source. Calls follow the shape of the dose curve; as a rule, active = well fitted curve in the direction sought with a large enough effect in the repeat runs; inconclusive = weak or mixed curves; inactive = no such curve, though single readings can be large; an effect the other way counts as inactive or inconclusive. Also: nearly all actives have a fitted effect of over 50% in size. Potency is read from the fitted curve at half-maximal effect.", "data": [{"compound": "CCCC(=O)OCCc1ccccc1", "values": [{"measurement": "Potency", "setting": "[1]", "result": "inactive"}, {"measurement": "Potency", "setting": "[2]", "result": "inactive"}, {"measurement": "Potency", "setting": "[3]", "result": "inactive"}]}, {"compound": "Nc1nc(-c2ccccc2)cs1", "values": [{"measurement": "Potency", "setting": "[1]", "result": "8.91 µM (active)"}, {"measurement": "Potency", "setting": "[2]", "result": "inactive"}, {"measurement": "Potency", "setting": "[3]", "result": "5.62 µM (active)"}]}, {"compound": "CCc1ccc(Br)cc1", "values": [{"measurement": "Potency", "setting": "[1]", "result": "inactive"}, {"measurement": "Potency", "setting": "[2]", "result": "inactive"}, {"measurement": "Potency", "setting": "[3]", "result": "inactive"}]}, {"compound": "FC(F)(F)c1cccc(Cl)c1", "values": [{"measurement": "Potency", "setting": "[1]", "result": "inactive"}, {"measurement": "Potency", "setting": "[2]", "result": "inactive"}, {"measurement": "Potency", "setting": "[3]", "result": "inactive"}]}, {"compound": "c1cnccn1", "values": [{"measurement": "Potency", "setting": "[1]", "result": "36.8 µM (active)"}, {"measurement": "Potency", "setting": "[2]", "result": "inactive"}, {"measurement": "Potency", "setting": "[3]", "result": "inactive"}]}, {"compound": "c1ccsc1", "values": [{"measurement": "Potency", "setting": "[1]", "result": "inactive"}, {"measurement": "Potency", "setting": "[2]", "result": "inactive"}, {"measurement": "Potency", "setting": "[3]", "result": "inactive"}]}, {"compound": "CCCCCCOC(=O)C(C)CC", "note": "(stereo unspecified)", "values": [{"measurement": "Potency", "setting": "[1]", "result": "inactive"}, {"measurement": "Potency", "setting": "[2]", "result": "inactive"}, {"measurement": "Potency", "setting": "[3]", "result": "inactive"}]}, {"compound": "OCC(F)(F)F", "values": [{"measurement": "Potency", "setting": "[1]", "result": "inactive"}, {"measurement": "Potency", "setting": "[2]", "result": "inactive"}, {"measurement": "Potency", "setting": "[3]", "result": "inactive"}]}, {"compound": "CCCCCC/C=C\\CCCCCCCC(=O)O", "values": [{"measurement": "Potency", "setting": "[1]", "result": "inactive"}, {"measurement": "Potency", "setting": "[2]", "result": "inactive"}, {"measurement": "Potency", "setting": "[3]", "result": "inactive"}]}, {"compound": "CC(C)CCCCCOC(=O)CCS", "values": [{"measurement": "Potency", "setting": "[1]", "result": "39.9 µM (active)"}, {"measurement": "Potency", "setting": "[2]", "result": "inactive"}, {"measurement": "Potency", "setting": "[3]", "result": "inactive"}]}, {"compound": "O=S(=O)(O)c1ccc(Nc2nc(Nc3ccc(/C=C/c4ccc(Nc5nc(Nc6ccc(S(=O)(=O)O)cc6)nc(N(CCO)CCO)n5)cc4S(=O)(=O)O)c(S(=O)(=O)O)c3)nc(N(CCO)CCO)n2)cc1", "values": [{"measurement": "Potency", "setting": "[1]", "result": "inactive"}, {"measurement": "Potency", "setting": "[2]", "result": "inactive"}, {"measurement": "Potency", "setting": "[3]", "result": "inactive"}]}, {"compound": "CCCCCCCCCCCCOC(=O)c1ccc(O)cc1", "values": [{"measurement": "Potency", "setting": "[1]", "result": "12.7 µM (active)"}, {"measurement": "Potency", "setting": "[2]", "result": "inactive"}, {"measurement": "Potency", "setting": "[3]", "result": "35.9 µM (active)"}]}, {"compound": "OC/C=C/CO", "values": [{"measurement": "Potency", "setting": "[1]", "result": "inactive"}, {"measurement": "Potency", "setting": "[2]", "result": "inactive"}, {"measurement": "Potency", "setting": "[3]", "result": "inactive"}]}, {"compound": "O=C(O)c1cccc(C(F)(F)F)c1", "values": [{"measurement": "Potency", "setting": "[1]", "result": "inactive"}, {"measurement": "Potency", "setting": "[2]", "result": "inactive"}, {"measurement": "Potency", "setting": "[3]", "result": "inactive"}]}, {"compound": "CC(CCc1ccccc1)NCC(O)c1ccc(O)c(C(N)=O)c1", "note": "(stereo unspecified)", "values": [{"measurement": "Potency", "setting": "[1]", "result": "inactive"}, {"measurement": "Potency", "setting": "[2]", "result": "19.5 µM (active)"}, {"measurement": "Potency", "setting": "[3]", "result": "inactive"}]}, {"compound": "CCC(CC)C(C)CCOC(C)=O", "note": "(stereo unspecified)", "values": [{"measurement": "Potency", "setting": "[1]", "result": "inactive"}, {"measurement": "Potency", "setting": "[2]", "result": "inactive"}, {"measurement": "Potency", "setting": "[3]", "result": "inactive"}]}, {"compound": "Cc1nc(-c2ccc(Cl)cc2)oc1COC(C)(C)C(=O)O", "values": [{"measurement": "Potency", "setting": "[1]", "result": "inactive"}, {"measurement": "Potency", "setting": "[2]", "result": "inactive"}, {"measurement": "Potency", "setting": "[3]", "result": "inactive"}]}, {"compound": "S=C([S-])NCCNC(=S)[S-].S=C([S-])NCCNC(=S)[S-].[Mn+2].[Zn+2]", "values": [{"measurement": "Potency", "setting": "[1]", "result": "15.5 µM (active)"}, {"measurement": "Potency", "setting": "[2]", "result": "inactive"}, {"measurement": "Potency", "setting": "[3]", "result": "inactive"}]}, {"compound": "CCCCCCCCCCCCCC[N+](C)(C)C", "values": [{"measurement": "Potency", "setting": "[1]", "result": "inactive"}, {"measurement": "Potency", "setting": "[2]", "result": "13.3 µM (active) and 19.5 µM (active) and 21.3 µM (active)"}, {"measurement": "Potency", "setting": "[3]", "result": "inactive"}]}, {"compound": "C=CC(=O)Nc1cc2c(Nc3ccc(F)c(Cl)c3)ncnc2cc1OCCCN1CCOCC1", "values": [{"measurement": "Potency", "setting": "[1]", "result": "inactive"}, {"measurement": "Potency", "setting": "[2]", "result": "inactive"}, {"measurement": "Potency", "setting": "[3]", "result": "12.3 µM (active)"}]}, {"compound": "OC12N=C(c3ccccc3)SC1Cc1cc(Cl)ccc12", "note": "(stereo unspecified)", "values": [{"measurement": "Potency", "setting": "[1]", "result": "1.78 µM (active)"}, {"measurement": "Potency", "setting": "[2]", "result": "inactive"}, {"measurement": "Potency", "setting": "[3]", "result": "31.7 µM (active)"}]}, {"compound": "O=S(=O)(O)c1ccc(N=Nc2c(O)ccc3ccccc23)cc1", "values": [{"measurement": "Potency", "setting": "[1]", "result": "31.7 µM (active)"}, {"measurement": "Potency", "setting": "[2]", "result": "inactive"}, {"measurement": "Potency", "setting": "[3]", "result": "35.6 µM (active)"}]}, {"compound": "NC(=O)c1cccc([N+](=O)[O-])c1", "values": [{"measurement": "Potency", "setting": "[1]", "result": "35.4 µM (active)"}, {"measurement": "Potency", "setting": "[2]", "result": "inactive"}, {"measurement": "Potency", "setting": "[3]", "result": "inactive"}]}, {"compound": "Cc1cc(C(C#N)c2ccc(Cl)cc2)c(Cl)cc1NC(=O)c1cc(I)cc(I)c1O", "note": "(stereo unspecified)", "values": [{"measurement": "Potency", "setting": "[1]", "result": "inactive"}, {"measurement": "Potency", "setting": "[2]", "result": "inactive"}, {"measurement": "Potency", "setting": "[3]", "result": "inactive"}]}, {"compound": "Cc1cc(C(C)(C)C)c(O)c(C)c1Cn1c(=O)n(Cc2c(C)cc(C(C)(C)C)c(O)c2C)c(=O)n(Cc2c(C)cc(C(C)(C)C)c(O)c2C)c1=O", "values": [{"measurement": "Potency", "setting": "[1]", "result": "31.7 µM (active)"}, {"measurement": "Potency", "setting": "[2]", "result": "inactive"}, {"measurement": "Potency", "setting": "[3]", "result": "7.97 µM (active)"}]}, {"compound": "CCCNCCC", "values": [{"measurement": "Potency", "setting": "[1]", "result": "inactive"}, {"measurement": "Potency", "setting": "[2]", "result": "inactive"}, {"measurement": "Potency", "setting": "[3]", "result": "inactive"}]}, {"compound": "Clc1ccnc(Cl)n1", "values": [{"measurement": "Potency", "setting": "[1]", "result": "inactive"}, {"measurement": "Potency", "setting": "[2]", "result": "inactive"}, {"measurement": "Potency", "setting": "[3]", "result": "inactive"}]}, {"compound": "CC/C=C\\CCCCCO", "values": [{"measurement": "Potency", "setting": "[1]", "result": "inactive"}, {"measurement": "Potency", "setting": "[2]", "result": "inactive"}, {"measurement": "Potency", "setting": "[3]", "result": "inactive"}]}, {"compound": "Fc1ccc(C(c2ccc(F)cc2)N2CCNCC2)cc1", "values": [{"measurement": "Potency", "setting": "[1]", "result": "inactive"}, {"measurement": "Potency", "setting": "[3]", "result": "inactive"}]}, {"compound": "C=CCCC(=O)/C=C/C1C(C)=CCCC1(C)C", "note": "(stereo unspecified)", "values": [{"measurement": "Potency", "setting": "[1]", "result": "inactive"}, {"measurement": "Potency", "setting": "[3]", "result": "17.8 µM (active)"}]}, {"compound": "Cc1c(C)c([N+](=O)[O-])c(C(C)(C)C)c([N+](=O)[O-])c1C", "values": [{"measurement": "Potency", "setting": "[1]", "result": "20 µM (active)"}, {"measurement": "Potency", "setting": "[3]", "result": "inactive"}]}, {"compound": "O=C(/C=C/c1ccccc1)OC/C=C/c1ccccc1", "values": [{"measurement": "Potency", "setting": "[1]", "result": "28.3 µM (active)"}, {"measurement": "Potency", "setting": "[3]", "result": "inactive"}]}, {"compound": "CCCCCc1ccc(Cl)cc1", "values": [{"measurement": "Potency", "setting": "[1]", "result": "inactive"}, {"measurement": "Potency", "setting": "[3]", "result": "inactive"}]}, {"compound": "CC(=O)c1ccc(C(C)=O)cc1", "values": [{"measurement": "Potency", "setting": "[1]", "result": "28.9 µM (active)"}, {"measurement": "Potency", "setting": "[2]", "result": "inactive"}, {"measurement": "Potency", "setting": "[3]", "result": "inactive"}]}, {"compound": "CCOC(=O)c1ccc(C2CCC(NC[C@H](O)COc3ccc(O)c(NS(C)(=O)=O)c3)CC2)cc1", "note": "(stereo partly specified)", "values": [{"measurement": "Potency", "setting": "[1]", "result": "inactive"}, {"measurement": "Potency", "setting": "[3]", "result": "inactive"}]}, {"compound": "CC(C)CCOC(=O)/C=C/c1ccccc1", "values": [{"measurement": "Potency", "setting": "[1]", "result": "22.5 µM (active)"}, {"measurement": "Potency", "setting": "[3]", "result": "inactive"}]}, {"compound": "CC(C)(C)c1ccc(C(O)CCCN2CCC(C(O)(c3ccccc3)c3ccccc3)CC2)cc1", "note": "(stereo unspecified)", "values": [{"measurement": "Potency", "setting": "[1]", "result": "inactive"}, {"measurement": "Potency", "setting": "[3]", "result": "inactive"}]}, {"compound": "O=C(O)c1cc(N=Nc2ccc([N+](=O)[O-])cc2)ccc1O", "values": [{"measurement": "Potency", "setting": "[2]", "result": "inactive"}]}, {"compound": "O=C1c2ccccc2C(=O)N1SC1CCCCC1", "values": [{"measurement": "Potency", "setting": "[1]", "result": "35.5 µM (active) and 35.6 µM (active)"}, {"measurement": "Potency", "setting": "[3]", "result": "inactive"}]}]}
